# Measured values reported in PubChem BioAssay (NCI).
# Compounds without any hit were thinned out: in the full panel of roughly 79,000, 15% have a hit. Values without a mark were called inactive. Calls of active or inactive are those of the source. Cut-off read from the data, not from the text of the source: active = growth inhibition above about 70%; inactive = the rest.
# How the values were obtained:
# [1] = NCI Yeast Anticancer Drug Screen. Data for the rad52 strain (AID 147);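 note: 0% = growth of vehicle-treated control cultures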; conditions: S. cerevisiae rad52 mutant growth inhibition, stronger effect = higher value
# Method in brief: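 Inhibition of yeast growth, referenced to vehicle controls, was the measured output for a strain with defective DNA damage repair.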
# [2] = NCI Yeast Anticancer Drug Screen. Data for the wt1 strain (AID 149);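 note: 0% = growth of vehicle-treated wt1 cultures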; conditions: S. cerevisiae wt1 strain (SPY 50644) growth inhibition, stronger effect = higher value
# Method in brief: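 The wt1 strain was treated with compounds, and growth was compared with vehicle-treated cultures to give inhibition.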
# [3] = NCI Yeast Anticancer Drug Screen. Data for the rad50EPP+ strain (AID 151);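 note: 0% = growth of vehicle-treated control cultures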; conditions: S. cerevisiae rad50 mutant strain, stronger effect = higher value
# Method in brief: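 Genetically defined yeast (rad50EPP+, DNA damage repair alteration) is grown with compound, and inhibition of growth is expressed relative to vehicle-treated controls.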
# [4] = NCI Yeast Anticancer Drug Screen. Data for the mgt1 strain (AID 153); conditions: S. cerevisiae mgt1 mutant growth inhibition, stronger effect = higher value
# Method in brief: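 In the mgt1 strain, test compounds were added and growth inhibition was determined relative to vehicle-treated controls.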
# [5] = NCI Yeast Anticancer Drug Screen. Data for the rad50 strain (AID 155);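 note: 0% = growth of vehicle-only cultures of the same strain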; conditions: S. cerevisiae rad50 strain growth inhibition, stronger effect = higher value
# Method in brief: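 Cells are treated with compound, grown, and their growth is then scored against vehicle-only cultures of the same repair-deficient yeast strain.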
# [6] = NCI Yeast Anticancer Drug Screen. Data for the mec2-1 strain (AID 157); conditions: S. cerevisiae mec2-1 strain, stronger effect = higher value
# Method in brief: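 Each compound was tested on mec2-1 yeast, a strain altered in DNA damage repair or cell cycle control. Growth inhibition is reported relative to vehicle.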
# [7] = NCI Yeast Anticancer Drug Screen. Data for the rad14 strain (AID 159);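 note: 0% = growth of vehicle-treated control cultures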; conditions: S. cerevisiae rad14 strain growth inhibition, stronger effect = higher value
# Method in brief: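 Readout: yeast growth inhibition, referenced to vehicle-only cultures. Strain bears a defined alteration in DNA damage repair.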
# [8] = NCI Yeast Anticancer Drug Screen. Data for the sgs1 mgt1 strain (AID 161);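 note: 0% = growth of cultures given vehicle only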; conditions: S. cerevisiae sgs1 mgt1 strain, stronger effect = higher value
# Method in brief: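 Test agents were incubated with a DNA-repair-mutant yeast strain. Growth was then read and compared against vehicle-treated controls.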
# [9] = NCI Yeast Anticancer Drug Screen. Data for the CLN2oe strain (AID 163);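 note: 0% = growth of vehicle-only control cultures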; conditions: S. cerevisiae CLN2oe strain, stronger effect = higher value
# Method in brief: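 First, the altered yeast strain was treated with each compound; second, its growth was measured; finally, inhibition was derived by comparison with vehicle controls.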
# [10] = NCI Yeast Anticancer Drug Screen. Data for the cln2 rad14 strain (AID 165);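 note: 0% = growth equal to vehicle treated cultures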; conditions: S. cerevisiae cln2 rad14 strain, stronger effect = higher value
# Method in brief: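 Test compounds were added to cln2 rad14 yeast cultures; inhibition of growth was then determined by comparison with vehicle treatment.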
# [11] = NCI Yeast Anticancer Drug Screen. Data for the bub3 strain (AID 167); conditions: S. cerevisiae bub3 mutant strain, stronger effect = higher value
# Method in brief: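 Part of a panel of yeast mutants defective in DNA damage repair or cell cycle regulation. Each strain is grown with compound, and inhibition is calculated relative to solvent-treated cultures.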
# [12] = NCI Yeast Anticancer Drug Screen. Data for the wt2 strain (AID 169);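 note: 0% = growth of vehicle-treated yeast cultures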; conditions: S. cerevisiae wt2 strain growth inhibition, stronger effect = higher value
# Method in brief: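 The panel's yeast strains carry defined changes in DNA repair or cell cycle genes. Each strain is grown with compound, and growth loss is scored relative to vehicle.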
# [13] = NCI Yeast Anticancer Drug Screen. Data for the mlh1 strain (AID 171);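 note: 0% = growth of vehicle-treated control cultures of the same strain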; conditions: S. cerevisiae mlh1 strain growth inhibition, stronger effect = higher value
# Method in brief: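 Inhibition values reflect reduced yeast growth in the presence of compound, referenced to vehicle controls, using a strain chosen for its alteration in DNA repair or cell cycle control.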
# [14] = NCI Yeast Anticancer Drug Screen. Data for the sgs1 strain (AID 173);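 note: 0% = growth of vehicle-only control cultures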; conditions: S. cerevisiae sgs1 mutant, stronger effect = higher value
# Method in brief: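 Vehicle-treated cultures served as reference for growth inhibition of a yeast strain altered in DNA damage repair or cell cycle control after compound exposure.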
# [15] = NCI Yeast Anticancer Drug Screen. Data for the mlh1 rad18 strain (AID 175); conditions: S. cerevisiae mlh1 rad18 strain growth inhibition, stronger effect = higher value
# Method in brief: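 Inhibition values reflect reduced growth of mutant yeast versus vehicle-treated controls following compound exposure; the mutations affect DNA damage repair.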
# [16] = NCI Yeast Anticancer Drug Screen. Data for the rad18 strain (AID 177); conditions: S. cerevisiae rad18 mutant growth inhibition, stronger effect = higher value
# Method in brief: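 Steps: expose repair-mutant yeast to compound; measure growth; express as inhibition relative to vehicle control.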
# [17] = at 5.0 µM (retest, dose inferred, filed as 0.5)
# [18] = at 50.0 µM (retest, dose inferred, filed as 5.0)
compound,measurement,setting,value
O=CC=C(c1ccccc1)c1ccccc1,growth inhibition,[1]; at 1.2 µM,-2%
same,growth inhibition,[1]; at 3.7 µM,0%
same,growth inhibition,[1]; at 11.0 µM,-9%
same,growth inhibition,[1]; at 33.0 µM,8%
same,growth inhibition,[1]; at 100.0 µM,95% (active)
same,growth inhibition,[2]; at 1.2 µM,-3%
same,growth inhibition,[2]; at 3.7 µM,3%
same,growth inhibition,[2]; at 11.0 µM,-4%
same,growth inhibition,[2]; at 33.0 µM,10%
same,growth inhibition,[2]; at 100.0 µM,98% (active)
same,growth inhibition,[3]; at 1.2 µM,20%
same,growth inhibition,[3]; at 3.7 µM,18%
same,growth inhibition,[3]; at 11.0 µM,26%
same,growth inhibition,[3]; at 33.0 µM,43%
same,growth inhibition,[3]; at 100.0 µM,83% (active)
same,growth inhibition,[4]; at 1.2 µM,-10%
same,growth inhibition,[4]; at 3.7 µM,-6%
same,growth inhibition,[4]; at 11.0 µM,2%
same,growth inhibition,[4]; at 33.0 µM,10%
same,growth inhibition,[4]; at 100.0 µM,98% (active)
same,growth inhibition,[5]; at 1.2 µM,8%
same,growth inhibition,[5]; at 3.7 µM,5%
same,growth inhibition,[5]; [17],41%
same,growth inhibition,[5]; at 11.0 µM,4%
same,growth inhibition,[5]; at 33.0 µM,11%
same,growth inhibition,[5]; [18],86% (active)
same,growth inhibition,[5]; at 50.0 µM,39.6%
same,growth inhibition,[5]; at 100.0 µM,98% (active)
same,growth inhibition,[6]; at 1.2 µM,4%
same,growth inhibition,[6]; at 3.7 µM,0%
same,growth inhibition,[6]; [17],51%
same,growth inhibition,[6]; at 11.0 µM,0%
same,growth inhibition,[6]; at 33.0 µM,20%
same,growth inhibition,[6]; [18],93% (active)
same,growth inhibition,[6]; at 50.0 µM,-13.3%
same,growth inhibition,[6]; at 100.0 µM,98% (active)
same,growth inhibition,[7]; at 1.2 µM,7%
same,growth inhibition,[7]; at 3.7 µM,-2%
same,growth inhibition,[7]; at 11.0 µM,3%
same,growth inhibition,[7]; at 33.0 µM,10%
same,growth inhibition,[7]; at 100.0 µM,98% (active)
same,growth inhibition,[8]; [17],-9%
same,growth inhibition,[8]; [18],97% (active)
same,growth inhibition,[8]; at 50.0 µM,80% (active)
same,growth inhibition,[9]; at 1.2 µM,16%
same,growth inhibition,[9]; at 3.7 µM,5%
same,growth inhibition,[9]; at 11.0 µM,13%
same,growth inhibition,[9]; at 33.0 µM,20%
same,growth inhibition,[9]; at 100.0 µM,98% (active)
same,growth inhibition,[10]; [17],36%
same,growth inhibition,[10]; [18],99% (active)
same,growth inhibition,[10]; at 50.0 µM,39.1%
same,growth inhibition,[11]; at 1.2 µM,-11%
same,growth inhibition,[11]; at 3.7 µM,-13%
same,growth inhibition,[11]; [17],30%
same,growth inhibition,[11]; at 11.0 µM,-32%
same,growth inhibition,[11]; at 33.0 µM,-10%
same,growth inhibition,[11]; [18],98% (active)
same,growth inhibition,[11]; at 50.0 µM,40.6%
same,growth inhibition,[11]; at 100.0 µM,98% (active)
same,growth inhibition,[12]; at 1.2 µM,4%
same,growth inhibition,[12]; at 3.7 µM,9%
same,growth inhibition,[12]; at 11.0 µM,6%
same,growth inhibition,[12]; at 33.0 µM,22%
same,growth inhibition,[12]; at 100.0 µM,97% (active)
same,growth inhibition,[13]; at 1.2 µM,5%
same,growth inhibition,[13]; at 3.7 µM,10%
same,growth inhibition,[13]; at 11.0 µM,16%
same,growth inhibition,[13]; at 33.0 µM,19%
same,growth inhibition,[13]; at 100.0 µM,99% (active)
same,growth inhibition,[14]; at 1.2 µM,-3%
same,growth inhibition,[14]; at 3.7 µM,4%
same,growth inhibition,[14]; at 11.0 µM,11%
same,growth inhibition,[14]; at 33.0 µM,43%
same,growth inhibition,[14]; at 100.0 µM,99% (active)
same,growth inhibition,[15]; [17],16%
same,growth inhibition,[15]; [18],90% (active)
same,growth inhibition,[15]; at 50.0 µM,28.4%
same,growth inhibition,[16]; at 1.2 µM,20%
same,growth inhibition,[16]; at 3.7 µM,26%
same,growth inhibition,[16]; at 11.0 µM,25%
same,growth inhibition,[16]; at 33.0 µM,34%
same,growth inhibition,[16]; at 100.0 µM,98% (active)
CCOC(=O)c1cc(-c2ccc(Cl)cc2)c([N+](=O)[O-])n1C,growth inhibition,[1]; at 1.2 µM,12%
same,growth inhibition,[1]; at 3.7 µM,24%
same,growth inhibition,[1]; at 11.0 µM,41%
same,growth inhibition,[1]; at 33.0 µM,90% (active)
same,growth inhibition,[1]; at 100.0 µM,96% (active)
same,growth inhibition,[2]; at 1.2 µM,1%
same,growth inhibition,[2]; at 3.7 µM,3%
same,growth inhibition,[2]; at 11.0 µM,13%
same,growth inhibition,[2]; at 33.0 µM,68%
same,growth inhibition,[2]; at 100.0 µM,96% (active)
same,growth inhibition,[3]; at 1.2 µM,16%
same,growth inhibition,[3]; at 3.7 µM,23%
same,growth inhibition,[3]; at 11.0 µM,48%
same,growth inhibition,[3]; at 33.0 µM,78% (active)
same,growth inhibition,[3]; at 100.0 µM,93% (active)
same,growth inhibition,[4]; at 1.2 µM,-10%
same,growth inhibition,[4]; at 3.7 µM,-2%
same,growth inhibition,[4]; at 11.0 µM,1%
same,growth inhibition,[4]; at 33.0 µM,84% (active)
same,growth inhibition,[4]; at 100.0 µM,96% (active)
same,growth inhibition,[5]; at 1.2 µM,9%
same,growth inhibition,[5]; at 3.7 µM,26%
same,growth inhibition,[5]; [17],-12%
same,growth inhibition,[5]; at 11.0 µM,34%
same,growth inhibition,[5]; at 33.0 µM,89% (active)
same,growth inhibition,[5]; [18],97% (active)
same,growth inhibition,[5]; at 50.0 µM,88.4% (active)
same,growth inhibition,[5]; at 100.0 µM,95% (active)
same,growth inhibition,[6]; at 1.2 µM,15%
same,growth inhibition,[6]; at 3.7 µM,23%
same,growth inhibition,[6]; [17],-8%
same,growth inhibition,[6]; at 11.0 µM,23%
same,growth inhibition,[6]; at 33.0 µM,96% (active)
same,growth inhibition,[6]; [18],96% (active)
same,growth inhibition,[6]; at 50.0 µM,90.3% (active)
same,growth inhibition,[6]; at 100.0 µM,96% (active)
same,growth inhibition,[7]; at 1.2 µM,-8%
same,growth inhibition,[7]; at 3.7 µM,-4%
same,growth inhibition,[7]; at 11.0 µM,11%
same,growth inhibition,[7]; at 33.0 µM,76% (active)
same,growth inhibition,[7]; at 100.0 µM,95% (active)
same,growth inhibition,[8]; [17],10%
same,growth inhibition,[8]; [18],50%
same,growth inhibition,[8]; at 50.0 µM,91.7% (active)
same,growth inhibition,[9]; at 1.2 µM,10%
same,growth inhibition,[9]; at 3.7 µM,-3%
same,growth inhibition,[9]; at 11.0 µM,7%
same,growth inhibition,[9]; at 33.0 µM,60%
same,growth inhibition,[9]; at 100.0 µM,96% (active)
same,growth inhibition,[10]; [17],15%
same,growth inhibition,[10]; [18],95% (active)
same,growth inhibition,[10]; at 50.0 µM,89% (active)
same,growth inhibition,[11]; at 1.2 µM,-6%
same,growth inhibition,[11]; at 3.7 µM,-29%
same,growth inhibition,[11]; [17],-22%
same,growth inhibition,[11]; at 11.0 µM,-9%
same,growth inhibition,[11]; at 33.0 µM,74% (active)
same,growth inhibition,[11]; [18],97% (active)
same,growth inhibition,[11]; at 50.0 µM,85.3% (active)
same,growth inhibition,[11]; at 100.0 µM,95% (active)
